The record followed here is PubChem BioAssay AID2535 (National Center for Advancing Translational Sciences (NCATS), 2010).

Each structure is given as a SMILES string. The source made the active and inactive calls. Calls follow the shape of the dose curve; as a rule, active = well fitted curve in the direction sought with a large enough effect; inconclusive = small, poorly fitted or top-dose-only effect, or effect the other way, or another doubt; inactive = no such curve, though single readings can be large or run the other way.

Sequence of Pyruvate kinase PKLR (Homo sapiens) (P30613 whole entry, looked up): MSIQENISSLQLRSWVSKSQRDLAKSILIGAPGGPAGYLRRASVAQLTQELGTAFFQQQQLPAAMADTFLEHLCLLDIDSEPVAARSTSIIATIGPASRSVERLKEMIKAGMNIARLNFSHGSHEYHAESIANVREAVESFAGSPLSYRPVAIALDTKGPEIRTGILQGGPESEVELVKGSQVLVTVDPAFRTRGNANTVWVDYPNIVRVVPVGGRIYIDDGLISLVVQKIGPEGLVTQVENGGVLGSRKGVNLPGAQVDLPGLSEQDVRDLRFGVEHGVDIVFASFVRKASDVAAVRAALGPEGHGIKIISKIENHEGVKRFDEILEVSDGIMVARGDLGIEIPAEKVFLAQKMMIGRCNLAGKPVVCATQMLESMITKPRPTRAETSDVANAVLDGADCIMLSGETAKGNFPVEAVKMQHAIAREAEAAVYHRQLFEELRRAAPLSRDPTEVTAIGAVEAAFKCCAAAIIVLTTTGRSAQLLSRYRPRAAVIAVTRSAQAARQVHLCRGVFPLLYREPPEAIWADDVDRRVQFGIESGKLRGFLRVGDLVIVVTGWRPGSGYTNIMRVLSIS

The assay addresses Pyruvate kinase PKLR (Homo sapiens) (UniProt P30613). As to the kind of experiment: Secondary Concentration-Response Assay for Activators of Human Liver Pyruvate Kinase: for Probe SAR.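 Also: 0% = uninhibited enzyme wells on each plate.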 The following applies: purified hPK-L, ATP production, Kinase-Glo luminescence; series mostly up to 58.3 µM; activity change, positive = activation: at the top concentration. From the text: NIH Chemical Genomics Center [NCGC]
Matthew G. Vander Heiden, M.D., Ph.D. [Harvard Medical School, 77 Avenue Louis Pasteur, Boston, MA 02115]
Human pyruvate kinase liver (hPK-L) enzyme was supplied as a highly purified (>95% pure) preparation from Harvard Medical School and assayed for its ability to generate ATP from ADP using phosphoenolpyruvate (PEP) as a substrate. ATP generation was detected in a coupled reaction by luciferase-mediated luminescence, an ATP-dependent process. Pyruvate kinase substrates, PEP and ADP, were present in the assay at Km and approximately 10-fold below Km respectively. The enzyme was assayed at an intermediate level of activity to screen for both inhibitors and activators.
NCGC Assay Protocol Summary for L-isoform:
Three uL of substrate mix (at r.t.) in assay buffer (50 mM Imidazole pH7.2, 50 mM KCl, 7 mM MgCl2, 0.01% Tween 20, 0.05% BSA) was dispensed into white solid bottom 1,536 well microtiter plates so that the final concentrations of substrates in the assay were 0.1 mM ADP and 0.5 mM PEP. 23 nL of compound were delivered by a pin tool and 1 uL of enzyme mix (final concentration of 0.1 nM) in assay buffer (4 degree Celsius) was added. Plates were incubated at room temperature for 1 hour. Two uL of detection mix (Kinase-Glo, Promega; at 4 degree Celsius protected from light) was added and luminescence read by a ViewLux (Perkin Elmer) at 1 second exposure/plate. Data were normalized to the uninhibited (row 31). Additionally, a no enzyme and 5-fold enzyme control was dispensed in row 32, split equally between the two conditions.
A general note: Kinase-Glo measures the ATP left after a reaction by luminescence.
`O=C1CCc2cc(S(=O)(=O)Nc3cccc(F)c3)ccc2N1`: the “activity change, positive = activation” value was -8.3% (inactive).

Take `Cc1ccn2c(NC3CCCCC3)c(-c3ccc(C)o3)nc2c1`: the “activity change, positive = activation” value is -25.8% (inactive).

As for `Cc1ccccc1Nc1c(-c2ccc(Cl)s2)nc2ccccn12`, the “activity change, positive = activation” value was 1.64% (inactive).

For `Cc1ccccc1OC1=NS(=O)(=O)c2ccccc21`, the “activity change, positive = activation” value was 0.916% (inactive).

Consider `O=C1c2ccccc2C(=O)N1c1ccc2ccccc2n1`, for which the “activity change, positive = activation” value was -10.2% (inactive).

Turning to `Cc1ccc(NS(=O)(=O)c2cc3c(cc2Cl)CCC(=O)N3)cc1Cl`, the “activity change, positive = activation” value is 14.3% (inactive).

In the case of `Cc1cccc(NS(=O)(=O)c2ccc3c(c2)CCC(=O)N3)c1`, the “activity change, positive = activation” value was 5.35% (inactive).

Take `Cc1ccc(NS(=O)(=O)c2cc3c(cc2Br)NC(=O)CO3)cc1C`: the “activity change, positive = activation” value is 14.1% (inactive).

Take `O=C1c2ccccc2C(=O)N1c1cnc2ccccc2c1`: the “activity change, positive = activation” value is 3.06% (inactive).

As for `Cc1ccc(NS(=O)(=O)c2ccc3c(c2)CC(=O)N3C)cc1C`, the “activity change, positive = activation” value was 17.1% (inactive).

On to `Cc1ccc(NS(=O)(=O)c2cccc(Cl)c2)cc1C`, for which the “activity change, positive = activation” value was 5.58% (inactive).

With `Cc1ccc(NS(=O)(=O)c2cc3c(cc2C)OCC(=O)N3)cc1C`, the “activity change, positive = activation” value is 12% (inactive).

As to `O=C1CCc2cc(S(=O)(=O)Nc3cccc(Oc4ccccc4)c3)ccc2N1`, the “activity change, positive = activation” value was 2.11% (inactive).

With `O=C1CCc2cc(S(=O)(=O)Nc3ccc(Cl)c(Cl)c3)ccc2N1`, the “activity change, positive = activation” value was 4.66% (inactive).

As for `Cc1ccc2nc(-c3ccc(C)o3)c(NC3CCCC3)n2c1`, the “activity change, positive = activation” value is 7.09% (inactive).

Consider `O=C1CCc2cc(S(=O)(=O)Nc3ccc(Cl)cc3)ccc2N1`, for which the “activity change, positive = activation” value was 4.09% (inactive).

On to `Cc1cc(C)n2c(Nc3ccccc3)c(-c3ccc(C)o3)nc2n1`, for which the “activity change, positive = activation” value was 7% (inactive).

As to `Cc1ccc(NS(=O)(=O)c2cc3c(cc2Cl)NC(=O)CO3)cc1C`, the “activity change, positive = activation” value is 2.95% (inactive).

Turning to `Cc1ccn2c(NCc3ccco3)c(-c3ccccc3)nc2c1`, the “activity change, positive = activation” value is -11.5% (inactive).

For `O=C1c2ccccc2C(=O)N1c1cccc2cccnc12`, the “activity change, positive = activation” value was 3.16% (inactive).

For `CN(C)c1cccc(S(=O)(=O)N2CCN(S(=O)(=O)c3ccc4c(c3)OCCO4)CC2)c1`, the “activity change, positive = activation” value was 13.5% (inactive).

In the case of `O=C1CCc2cc(S(=O)(=O)Nc3ccc4ncccc4c3)ccc2N1`, the “activity change, positive = activation” value is 11.9% (inactive).

On to `O=C1c2ccccc2C(=O)N1c1ccncc1`, for which the “activity change, positive = activation” value was -1.3% (inactive).

As for `O=C1CCc2cc([S+](=O)([O-])NC3CCOCC3)ccc2N1`, the “activity change, positive = activation” value was -3.54% (inactive).

In the case of `O=C1CCc2cc(S(=O)(=O)Nc3cccc(-c4ccccc4)c3)ccc2N1`, the “activity change, positive = activation” value is 6.52% (inactive).

Take `CCCCN1C(=O)c2ccccc2C1=O`: the “activity change, positive = activation” value was 0.342% (inactive).

`O=C1CCc2cc(S(=O)(=O)Nc3ccccc3Cl)ccc2N1`: the “activity change, positive = activation” value was -6.82% (inactive).

Take `Cc1ccc(-c2nc3cnccn3c2Nc2ccc(C(C)C)cc2)o1`: the “activity change, positive = activation” value was -0.25% (inactive).

On to `CC(=O)N1CCCc2cc(S(=O)(=O)Nc3ccc(C)c(C)c3)ccc21`, for which the “activity change, positive = activation” value was -5.11% (inactive).

With `Cc1ccc(NS(=O)(=O)c2ccc(-c3ccccc3)cc2)cc1C`, the “activity change, positive = activation” value is 10.8% (inactive).

For the compound `CN(C)c1cccc(S(=O)(=O)N2CCCN(S(=O)(=O)c3ccc4c(c3)OCCO4)CC2)c1`, the “activity change, positive = activation” value was 20% (inactive).

As to `O=C1CCc2cc(S(=O)(=O)Nc3cccc4ccccc34)ccc2N1`, the “activity change, positive = activation” value was 0.398% (inactive).

Take `Cc1cc2c(s1)c1cnn(Cc3ccccc3F)c(=O)c1n2C`: the outcome was inactive.

Regarding `Cc1ccc(NS(=O)(=O)c2ccc(F)cc2)cc1C`, the “activity change, positive = activation” value was -2.34% (inactive).

Consider `O=C1CCc2cc(S(=O)(=O)NCc3ccccc3)ccc2N1`, for which the “activity change, positive = activation” value was 4.67% (inactive).

Consider `Cc1ccc(NS(=O)(=O)c2ccc3c(c2)CCC(=O)N3)cc1C`, for which the “activity change, positive = activation” value was 7.77% (inactive).

Regarding `Cc1ccc(Cl)cc1NS(=O)(=O)c1cc2c(cc1Cl)CCC(=O)N2`, the “activity change, positive = activation” value was 9.87% (inactive).

As to `COc1ccc(Nc2c(-c3ccc(C)o3)nc3ccccn23)cc1`, the “activity change, positive = activation” value is 2.05% (inactive).

For `O=C1c2ccccc2C(=O)N1c1cccc2cnccc12`, the “activity change, positive = activation” value was -1.65% (inactive).

Take `Cc1ccc(Nc2c(-c3ccc(C)s3)nc3cccc(C)n23)cc1`: the “activity change, positive = activation” value was 6.05% (inactive).
